Measurements as given in PubChem BioAssay AID1578 (Sanford-Burnham Center for Chemical Genomics, 2009).
In all, about 290,000 compounds went through this assay and about 3,000 (1%) were called active. Rule as the data show it: active = inhibition mostly above about 36% (no sharp cut-off); inactive = mostly below about 34%. The list comes from a sample in which actives are over-represented; it also holds similar structures and randomly drawn compounds.

Assay: NOD1 signaling inhibitors, primary screen, cell-based, luminescence, uHTS (AID 1578);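 also: HEK-293T reporter cells stimulated with the NOD1 agonist gamma-tri-DAP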
Settings: NOD1-driven NF-kB luciferase reporter cells, at 4 µM, stronger effect = higher value

Compound | inhibition
COc1ccc(CSc2nc(C)[nH]c2[N+](=O)[O-])cc1[N+](=O)[O-] | -4.2% (inactive)
CC(=O)N(CCc1ccccc1C)Cc1cc2ccc(C)cc2[nH]c1=O | -1% (inactive)
CN(C)c1ccc(/C=C/c2nc3ccccc3s2)cc1 | -3.1% (inactive)
Fc1ccccc1COc1ccc(Br)cc1CNCc1ccncc1 | 72.9% (active)
COc1cccc(CN2CCCC(C(=O)c3ccc4c(c3)OCO4)C2)c1O (configuration not stated) | -27.5% (inactive)
Cc1ccc(C2=NNC3(CCOC(C)(C)C3)S2)cc1 (configuration not stated) | 74.5% (active)
O=C(CSc1nc2cccnc2n1Cc1ccccc1)NCc1ccco1 | 8.8% (inactive)
Cc1cc(/C=N/n2c(COc3ccccc3C)nc3ccccc3c2=O)c(O)c([N+](=O)[O-])c1 | 15% (inactive)
O=C1COc2ccc(S(=O)(=O)NCc3ccccc3)cc2N1 | -13.7% (inactive)
CCC(C)(C)c1ccc(OCC(=O)N(C)C)c(C(C)(C)CC)c1 | 26.1% (inactive)
COCCOC(=O)C1=C(C)NC(=S)NC1/C=C/c1ccccc1 (configuration not stated) | -9.4% (inactive)
COC(=O)N/N=C/c1c(C)c(C(=O)c2ccc(F)cc2)n2ccccc12 | -3.4% (inactive)
CC(=O)Nc1ccc(NC(=O)C(C)Sc2nnc(-c3cccs3)o2)cc1 (configuration not stated) | -14.2% (inactive)
COc1ccc(S(=O)(=O)NCc2ccccc2)cc1 | 9.2% (inactive)
COc1cccc(CN(C)c2nc(-c3cccs3)nc3ccccc23)c1 | 7.9% (inactive)
O=c1cc(-c2ccc3c(c2)OCO3)oc2ccccc12 | -38.2% (inactive)
COc1cc(OC)cc(C(=O)Nn2cc(C(=O)Nc3ccccc3F)c3ccccc3c2=O)c1 | -16.8% (inactive)
COc1ccc(CNc2cc(NCCCO)c([N+](=O)[O-])c3nonc23)cc1 | 48.5% (active)
C/C(CS(=O)(=O)c1ccccc1)=N\O | -22.4% (inactive)
CC(=O)N1CC(C)Sc2ccc(S(=O)(=O)N3CCCCC3)cc21 (configuration not stated) | 6.9% (inactive)
O=C(CSc1nc2ccccc2c(=O)n1-c1ccccc1)N1CCCc2ccccc21 | -19.1% (inactive)

Compound | inhibition
CC(C)Oc1cccc(C(=O)C2CCCN(Cc3cnn(C(C)C)c3)C2)c1 (configuration not stated) | -18.3% (inactive)
O=C(Cc1ccc([N+](=O)[O-])cc1)N1CCN=C1SCc1ccccc1 | -5% (inactive)
Cc1ccc(Sc2ccc(/C=N/O)cc2[N+](=O)[O-])cc1 | 54.4% (active)
CC(C)(C)OC(=O)CN1c2cccc3cccc(c23)S1(=O)=O | -5.8% (inactive)
c1ccc(-c2nn3c(-c4ccccc4)nnc3s2)cc1 | -69.4% (inactive)
COc1ccc(C(=O)/C(C#N)=N/Nc2ccccc2[N+](=O)[O-])cc1 | 42.9% (inactive)
CC(C)(C)c1nnc(N/N=C/c2ccc(Br)cc2)n(N)c1=O | -33.2% (inactive)
Cc1cc(C(=O)NNS(=O)(=O)c2ccc(C(C)(C)C)cc2)nn1C(C)(C)C | -6.5% (inactive)
O=C(O)c1cccc(Nc2ccnc(Nc3cccc(C(=O)O)c3)n2)c1 | 38.5% (active)
Cc1ccccc1-n1c(=O)cc(N2CCN(Cc3ccccc3)CC2)[nH]c1=O | -4.3% (inactive)
COc1cccc(C(=O)N2CCC(n3nccc3NC(=O)CCOc3ccccc3)CC2)c1 | -25.4% (inactive)
COC(=O)CN1C(=S)N(Cc2ccccc2)C(=O)C1CC(=O)Nc1ccc(Br)cc1 (configuration not stated) | 28.8% (inactive)
CCOCCCNC(=S)N1CCN(CC)CC1 | -22.2% (inactive)
O=S(=O)(c1ccc(Cl)cc1)n1cnc2ccccc21 | -31.4% (inactive)
S=c1[nH]c(-c2ccccc2)cn1-c1ccccc1 | -7.1% (inactive)
O=C(NCc1cccnc1)C1CCCN(S(=O)(=O)c2ccccc2)C1 (configuration not stated) | -13.3% (inactive)
CCCCOc1nc2ccccc2nc1C(C#N)S(=O)(=O)c1ccccc1 (configuration not stated) | 79.5% (active)
CCN(CC)S(=O)(=O)c1ccc(S(=O)(=O)Nc2ccc(C(=O)N3CCCC3)cc2)cc1 | -2.4% (inactive)
O=C(CCl)NC1CCCc2ccccc21 (configuration not stated) | 59% (active)
Cc1cccc(N=C2NN=C(c3ccc4c(c3)OCCO4)CS2)c1 | -35.2% (inactive)
NC(=O)CSc1nnc(CNc2cccc(Cl)c2)n1CCc1ccccc1 | -6.6% (inactive)

Compound | inhibition
Cc1ccc(C(=O)Nc2cnc3ccccc3c2)cc1 | 81.8% (active)
COc1ccc(NC(=O)C(NC(=O)c2ccc(C)cc2)c2ccccc2)cc1 (configuration not stated) | 62.7% (active)
Cc1cc(C2=NNC(=NCCc3ccccc3)SC2)c(C)n1CC1CCCO1 (configuration not stated) | -23% (inactive)
CN1c2ccsc2/C(=N/Nc2ccc(F)cc2)CS1(=O)=O | -1.7% (inactive)
O=c1c2c(nc3cc(-c4ccc(F)cc4)[nH]n13)CCC2 | 62.6% (active)
CCc1ccccc1NC(=O)Nc1ccc(F)cc1 | -25.3% (inactive)
COc1ccc(NC(=O)C2=C(C)NC(=S)NC2c2ccc(O)c(OC)c2)cc1 (configuration not stated) | -36.2% (inactive)
Cn1c(O)c(N=NC(=O)CNC(=O)/C=C/c2ccccc2)c2ccccc21 | 24.3% (inactive)
CNC(=S)N/N=C/c1c(C)c(C(=O)c2ccc(F)cc2)n2ccccc12 | 0.6% (inactive)
O=S(=O)(c1ccc(Cl)cc1)N1CCC2(CC1)CO2 | -17.5% (inactive)
O=c1c(Cc2ccc(F)cc2)c(O)ccn1C1CCCCC1 | -17.4% (inactive)
O=C(C[n+]1cc(-c2ccc(F)cc2)n2c1CCC2)Nc1nc(-c2ccc(F)cc2)cs1 | 11.7% (inactive)
O=C(Nc1ccccc1)Nc1cc([N+](=O)[O-])ccc1F | -17.9% (inactive)
CCCCCCC1CC(=O)NC(=O)N1 (configuration not stated) | 45.3% (active)
CCCC(=O)Nc1ccccc1NC(=O)c1ccc(OCC)cc1 | 2.3% (inactive)
N#CCOC(=O)[C@H](Cc1ccccc1)N1C(=O)c2ccccc2C1=O | -3.8% (inactive)
CCC(C(=O)NC1CC(C)(C)NC(C)(C)C1)c1ccccc1 (configuration not stated) | -18.7% (inactive)
COc1ccc(O)c(C2(O)C(=O)c3ccccc3C2=O)c1 | 0.1% (inactive)
O=C(C1CCC(=O)N(C2CCCC2)C1)N1CCN(c2ccccc2Cl)CC1 (configuration not stated) | -2.7% (inactive)
O=C(CN1CCCCC1)Nc1nnc(-c2ccccc2)s1 | 2.9% (inactive)
